The source of these data is ChEMBL document CHEMBL3988442, “University of Dundee, Small-Polar-MMV Screening Library” (2021).

Common to all, as to design: scale not given: direction of the effect not stated beside the values
Experiment [1] deals with Protein translocase subunit SecA (Escherichia coli (strain K12)) (UniProt P10408). The experiment in a line: Assay to Identify E. coli SecA ATPase Inhibitors. In kind it is functional. Conditions: 30 µM.
Experiment [2] has as its target T1, Ubiquitin-activating enzyme e1, putative (Leishmania donovani (strain BPK282A1)) (UniProt E9BSI1).
T1 sequence (whole entry): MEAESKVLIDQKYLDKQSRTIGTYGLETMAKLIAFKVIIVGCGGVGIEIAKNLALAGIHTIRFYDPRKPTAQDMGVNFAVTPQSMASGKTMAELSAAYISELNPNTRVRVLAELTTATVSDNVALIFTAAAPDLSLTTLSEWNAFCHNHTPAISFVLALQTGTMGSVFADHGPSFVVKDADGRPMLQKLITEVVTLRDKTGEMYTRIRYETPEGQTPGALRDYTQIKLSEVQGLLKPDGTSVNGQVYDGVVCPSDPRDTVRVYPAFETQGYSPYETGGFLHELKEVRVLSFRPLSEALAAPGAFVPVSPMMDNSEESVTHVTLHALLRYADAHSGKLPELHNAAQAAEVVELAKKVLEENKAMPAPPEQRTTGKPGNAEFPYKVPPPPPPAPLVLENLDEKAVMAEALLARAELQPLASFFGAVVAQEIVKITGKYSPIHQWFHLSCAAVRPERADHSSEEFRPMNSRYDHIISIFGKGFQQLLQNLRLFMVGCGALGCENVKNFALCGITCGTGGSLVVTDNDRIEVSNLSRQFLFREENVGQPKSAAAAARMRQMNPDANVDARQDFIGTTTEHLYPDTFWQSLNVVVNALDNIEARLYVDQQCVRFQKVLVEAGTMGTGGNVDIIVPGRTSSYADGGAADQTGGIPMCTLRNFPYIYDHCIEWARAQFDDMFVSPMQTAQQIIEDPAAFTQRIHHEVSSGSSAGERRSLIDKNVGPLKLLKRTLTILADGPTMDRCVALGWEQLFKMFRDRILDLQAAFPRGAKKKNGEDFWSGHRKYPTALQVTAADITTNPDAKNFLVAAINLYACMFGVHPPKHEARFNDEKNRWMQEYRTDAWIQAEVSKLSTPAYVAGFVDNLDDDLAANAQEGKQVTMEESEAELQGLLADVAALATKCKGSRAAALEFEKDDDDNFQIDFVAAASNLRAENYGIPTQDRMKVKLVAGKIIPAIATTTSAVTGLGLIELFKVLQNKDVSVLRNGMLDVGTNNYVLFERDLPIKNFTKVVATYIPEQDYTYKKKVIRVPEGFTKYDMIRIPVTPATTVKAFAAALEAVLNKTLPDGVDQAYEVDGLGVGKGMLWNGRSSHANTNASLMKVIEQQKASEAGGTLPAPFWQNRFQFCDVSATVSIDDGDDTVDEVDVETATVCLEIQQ
Kind of experiment: Leishmania donovani Ubiquitin Activating Enzyme (LdE1). In kind it is functional. To be noted: 30 µM.

Experiment [3] has as its target AMP-activated protein kinase, AMPK (Homo sapiens) (UniProt P54646+O43741+P54619+Q9UGJ0+Q9Y478+Q13131+Q9UGI9). Kind of experiment: AMP-dependent Kinase enzyme assay. An in vitro enzyme assay that detects ADP turnover that is directly proportional to AMPK activity. This uses naive AMPK that is activated during the assay with MK-8722. In kind it is functional. To be noted: 30 µM.

Experiment [4] deals with Sialic acid-binding Ig-like lectin 9 (Homo sapiens) (UniProt Q9Y336). The experiment in a line: Hs-Siglec9 ALPHAscreen SOP 20170721. Conditions: 10 µM. Background: Alpha assays give light when donor and acceptor beads are brought close together.
Another experiment concerns Trypanosoma cruzi. Kind of experiment: Trypanosoma cruzi phosphomannomutase and mannose-1-phosphate guanylyltransferase assay. Type of experiment: functional. To be noted: 10 µM.
In experiment [5] the target is T2, Arginase-2, mitochondrial (Homo sapiens) (UniProt P78540).
T2 sequence (whole entry): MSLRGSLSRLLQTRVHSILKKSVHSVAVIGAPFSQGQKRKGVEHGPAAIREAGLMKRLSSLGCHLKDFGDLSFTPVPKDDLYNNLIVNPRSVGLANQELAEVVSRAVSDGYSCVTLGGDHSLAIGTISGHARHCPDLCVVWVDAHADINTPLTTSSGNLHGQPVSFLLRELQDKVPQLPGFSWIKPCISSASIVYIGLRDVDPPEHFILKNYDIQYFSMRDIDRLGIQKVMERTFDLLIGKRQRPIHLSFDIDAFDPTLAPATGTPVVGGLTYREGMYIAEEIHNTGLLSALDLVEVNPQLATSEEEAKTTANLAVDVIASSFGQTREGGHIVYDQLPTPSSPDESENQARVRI
Kind of experiment: in vitro enzyme assay to detect the production of urea directly proportional to the activity of Arginase II. Also: in the data most compounds retested in dose-response had high values. In kind it is functional. Conditions: 33.3 µM.

Experiment [6] concerns the target T3, Proteasome subunit beta (Trypanosoma cruzi) (UniProt O96673).
T3 sequence (whole entry): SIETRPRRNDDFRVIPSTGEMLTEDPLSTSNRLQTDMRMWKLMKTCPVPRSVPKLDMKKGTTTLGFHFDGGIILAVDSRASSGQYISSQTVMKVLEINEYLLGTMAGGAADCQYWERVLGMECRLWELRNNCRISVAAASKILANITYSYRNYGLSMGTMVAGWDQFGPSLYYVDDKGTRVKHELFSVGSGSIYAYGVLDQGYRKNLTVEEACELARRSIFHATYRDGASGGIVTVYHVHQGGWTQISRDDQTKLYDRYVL
The experiment in a line: Trypanosoma cruzi proteasome chymotrypsin-like activity (TcProtChymo) assay. Also: in the data most compounds retested in dose-response had high values. In kind it is functional. To be noted: 9.37 µM.

The species named for the next experiment is Homo sapiens. Kind of experiment: To identify inhibition of the IFN signalling (Jak-Stat) pathway via expression of an eGFP reporter gene under the control of an IFN-stimulated response element (ISRE) containing MxA promoter. Type of experiment: functional. To be noted: 30 µM. (Reporter assays use an easily measured gene product as a stand-in for the process of interest.)

Experiment [7] deals with T4, Tyrosyl-tRNA synthetase, putative (Trypanosoma cruzi (strain CL Brener)) (UniProt Q4DSP6).
T4 sequence (whole entry): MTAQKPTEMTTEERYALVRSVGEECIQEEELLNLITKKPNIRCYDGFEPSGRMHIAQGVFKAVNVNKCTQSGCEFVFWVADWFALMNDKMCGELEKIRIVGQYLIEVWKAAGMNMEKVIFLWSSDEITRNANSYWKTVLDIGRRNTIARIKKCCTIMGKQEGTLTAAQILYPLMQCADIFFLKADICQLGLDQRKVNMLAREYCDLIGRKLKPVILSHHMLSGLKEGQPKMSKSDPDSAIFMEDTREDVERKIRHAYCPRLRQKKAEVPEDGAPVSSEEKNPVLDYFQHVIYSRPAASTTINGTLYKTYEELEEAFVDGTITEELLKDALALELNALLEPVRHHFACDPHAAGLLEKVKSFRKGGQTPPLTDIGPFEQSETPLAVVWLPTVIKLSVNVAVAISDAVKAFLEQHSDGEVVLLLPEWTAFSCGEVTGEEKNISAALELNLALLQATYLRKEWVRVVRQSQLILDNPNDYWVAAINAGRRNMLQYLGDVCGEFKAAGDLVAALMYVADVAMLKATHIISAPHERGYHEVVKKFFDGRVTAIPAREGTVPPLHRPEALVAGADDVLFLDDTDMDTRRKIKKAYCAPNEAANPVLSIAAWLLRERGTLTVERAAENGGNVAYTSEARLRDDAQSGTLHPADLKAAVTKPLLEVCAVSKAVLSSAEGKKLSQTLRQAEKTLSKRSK
Kind of experiment: Trypanosoma cruzi tyrosyl tRNA synthetase (TcYRS) _High Tyrosine SOP. Also: in the data most compounds retested in dose-response had high values. To be noted: 30 µM. In kind it is functional.

Experiment [8] has as its target T4, Tyrosyl-tRNA synthetase, putative (Trypanosoma cruzi (strain CL Brener)). The experiment in a line: Trypanosoma cruzi tyrosyl tRNA synthetase (TcYRS) SOP. In kind it is functional. Conditions: 30 µM.
Experiment [9] addresses Chromo domain-containing protein 1 (Saccharomyces cerevisiae (strain ATCC 204508 / S288c) (Baker's yeast)) (UniProt P32657). The experiment in a line: ScCHD-1 Enzyme Inhibition Assay. Also: in the data most compounds retested in dose-response had high values. Type of experiment: functional. To be noted: 30 µM.

For some of these results: Results with a measured potency or affinity are listed apart.

Protein translocase subunit SecA (Escherichia coli (strain K12)), sequence (P10408 whole entry): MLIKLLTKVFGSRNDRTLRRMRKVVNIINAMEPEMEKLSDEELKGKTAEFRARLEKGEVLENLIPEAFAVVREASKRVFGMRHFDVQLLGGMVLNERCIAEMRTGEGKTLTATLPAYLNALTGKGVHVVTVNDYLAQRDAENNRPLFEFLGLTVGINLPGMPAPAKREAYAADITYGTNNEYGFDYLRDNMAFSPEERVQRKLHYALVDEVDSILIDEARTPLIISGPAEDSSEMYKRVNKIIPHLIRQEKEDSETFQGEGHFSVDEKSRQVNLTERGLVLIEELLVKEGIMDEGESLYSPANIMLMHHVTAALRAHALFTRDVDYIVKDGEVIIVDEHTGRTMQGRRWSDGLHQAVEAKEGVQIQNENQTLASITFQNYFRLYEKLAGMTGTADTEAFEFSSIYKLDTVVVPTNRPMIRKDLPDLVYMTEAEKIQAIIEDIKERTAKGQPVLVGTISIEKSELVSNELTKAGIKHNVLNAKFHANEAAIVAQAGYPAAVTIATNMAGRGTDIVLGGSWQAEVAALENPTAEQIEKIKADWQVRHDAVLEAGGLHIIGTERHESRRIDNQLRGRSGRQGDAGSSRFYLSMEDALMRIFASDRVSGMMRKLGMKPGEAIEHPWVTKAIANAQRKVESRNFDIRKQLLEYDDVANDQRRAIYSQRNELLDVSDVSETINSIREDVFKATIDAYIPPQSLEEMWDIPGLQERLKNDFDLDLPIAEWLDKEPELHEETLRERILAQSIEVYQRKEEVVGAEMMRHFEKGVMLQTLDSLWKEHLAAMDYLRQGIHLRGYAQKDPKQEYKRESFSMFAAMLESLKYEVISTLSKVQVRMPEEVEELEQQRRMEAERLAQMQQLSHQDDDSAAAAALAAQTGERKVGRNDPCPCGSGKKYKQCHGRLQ
Chromo domain-containing protein 1 (Saccharomyces cerevisiae (strain ATCC 204508 / S288c) (Baker's yeast)), sequence (P32657 whole entry, the tested form may be a part): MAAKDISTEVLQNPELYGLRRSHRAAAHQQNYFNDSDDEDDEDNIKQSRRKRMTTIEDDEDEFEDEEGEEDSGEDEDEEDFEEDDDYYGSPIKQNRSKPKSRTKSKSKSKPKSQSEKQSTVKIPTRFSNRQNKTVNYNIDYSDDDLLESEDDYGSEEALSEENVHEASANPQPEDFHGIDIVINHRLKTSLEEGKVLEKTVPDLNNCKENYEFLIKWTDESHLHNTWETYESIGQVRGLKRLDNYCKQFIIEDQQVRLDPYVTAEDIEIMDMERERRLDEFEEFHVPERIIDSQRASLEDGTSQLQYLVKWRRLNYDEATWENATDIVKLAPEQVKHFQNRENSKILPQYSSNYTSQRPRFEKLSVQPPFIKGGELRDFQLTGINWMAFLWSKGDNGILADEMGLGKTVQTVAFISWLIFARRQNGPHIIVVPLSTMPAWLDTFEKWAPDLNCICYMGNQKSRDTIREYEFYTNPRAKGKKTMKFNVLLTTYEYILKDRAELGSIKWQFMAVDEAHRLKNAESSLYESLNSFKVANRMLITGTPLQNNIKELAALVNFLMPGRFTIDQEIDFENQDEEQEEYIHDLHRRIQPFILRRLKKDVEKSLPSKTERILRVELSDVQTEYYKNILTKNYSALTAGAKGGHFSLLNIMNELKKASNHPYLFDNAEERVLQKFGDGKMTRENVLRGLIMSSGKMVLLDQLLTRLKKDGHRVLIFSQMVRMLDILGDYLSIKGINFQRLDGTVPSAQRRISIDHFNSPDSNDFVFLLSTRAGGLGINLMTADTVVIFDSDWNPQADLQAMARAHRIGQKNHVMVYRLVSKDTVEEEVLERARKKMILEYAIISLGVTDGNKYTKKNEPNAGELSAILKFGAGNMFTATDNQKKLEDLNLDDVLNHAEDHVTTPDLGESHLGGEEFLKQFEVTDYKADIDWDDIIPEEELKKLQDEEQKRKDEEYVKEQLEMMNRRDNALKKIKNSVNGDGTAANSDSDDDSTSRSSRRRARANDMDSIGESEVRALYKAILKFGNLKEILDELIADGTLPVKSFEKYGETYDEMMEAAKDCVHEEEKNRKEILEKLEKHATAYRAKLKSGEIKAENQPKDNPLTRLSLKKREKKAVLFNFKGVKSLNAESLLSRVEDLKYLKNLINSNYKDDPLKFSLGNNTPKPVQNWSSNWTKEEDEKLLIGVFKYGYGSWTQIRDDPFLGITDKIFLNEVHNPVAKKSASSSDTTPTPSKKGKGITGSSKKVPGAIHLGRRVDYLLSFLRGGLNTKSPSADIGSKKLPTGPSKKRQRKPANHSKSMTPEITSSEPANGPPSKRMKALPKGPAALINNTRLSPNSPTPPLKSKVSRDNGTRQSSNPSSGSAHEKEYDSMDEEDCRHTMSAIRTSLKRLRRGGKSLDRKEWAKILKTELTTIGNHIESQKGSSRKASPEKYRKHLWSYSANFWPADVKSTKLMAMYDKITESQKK
Sialic acid-binding Ig-like lectin 9 (Homo sapiens), sequence (Q9Y336 whole entry): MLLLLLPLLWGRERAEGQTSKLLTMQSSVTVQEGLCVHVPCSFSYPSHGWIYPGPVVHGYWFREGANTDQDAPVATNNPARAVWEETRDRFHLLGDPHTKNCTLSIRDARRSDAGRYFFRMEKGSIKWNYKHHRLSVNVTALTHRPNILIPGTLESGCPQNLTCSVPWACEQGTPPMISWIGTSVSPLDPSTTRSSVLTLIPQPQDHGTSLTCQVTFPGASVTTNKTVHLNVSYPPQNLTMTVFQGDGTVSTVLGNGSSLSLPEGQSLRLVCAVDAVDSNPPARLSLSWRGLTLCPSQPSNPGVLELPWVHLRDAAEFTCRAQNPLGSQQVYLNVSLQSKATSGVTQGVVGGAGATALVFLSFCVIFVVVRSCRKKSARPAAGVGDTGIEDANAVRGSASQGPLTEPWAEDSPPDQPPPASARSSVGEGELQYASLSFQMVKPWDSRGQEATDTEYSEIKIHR

For the compound `CC(C)C(=O)NCC(=O)N(C)C1CCCN(CCc2ccccc2)C1` (stereo unspecified), the Percent Effect in experiment [1] was -2.17%; in experiment [2], 10.8%; in experiment [3], 0.942%; in [4] it was 15.5%; with Trypanosoma cruzi, 4.25%; in [5], -0.952%. Further, the Percent Effect in experiment [6] was 11.9%; in the experiment filed under Homo sapiens it was -0.751%; in experiment [7], 3.7%; in [8], 4.88%; in experiment [9] it was -5.28%.

For `c1ccc(Cn2cc3c(n2)C(CNCc2ccco2)OCC3)nc1` (stereo unspecified), the Percent Effect in experiment [1] was -3.96%; in experiment [2], 2.7%; in experiment [3], 0.188%; in experiment [4], 3.43%; with Trypanosoma cruzi, -4.49%; in experiment [5], 4.17%. The Percent Effect is 2.79% in experiment [6]; -8.58% in the experiment filed under Homo sapiens; 4.95% in [7]; 11% in experiment [8]; -1.79% in experiment [9].

As to `Cc1cc(CN2CCCC(C)(CO)C2)ccc1F` (stereo unspecified), the Percent Effect in experiment [1] is 0.156%; in [2], 5.41%; in experiment [3] it was -7.31%; in experiment [4], 1.4%; in the experiment with Trypanosoma cruzi, 2.05%; in experiment [5], 12.2%. The Percent Effect in [6] was 0.0858%; in the experiment listed under Homo sapiens it was 5.91%; in experiment [7], -1.07%; in experiment [8] it was 3.7%; in experiment [9], -7.89%.

Turning to `O=C(O)c1nnn(Cc2cccc(C(F)(F)F)c2)c1-c1cccnc1`, the Percent Effect is 2.36% in [1]; 6.67% in experiment [2]; 10.2% in [3]; -2.89% in [4]; -4.13% in the experiment with Trypanosoma cruzi; -10.4% in experiment [5]. In addition, the Percent Effect in experiment [6] is 8.5%; in the experiment filed under Homo sapiens, 4%; in experiment [7] it was 7.41%; in experiment [8] it was 12.8%; in experiment [9] it was -7.79%.

With `Cc1[nH]ccc1C(=O)N1CCC(c2nnc(Cn3cccn3)n2C)CC1`, the Percent Effect was -2.68% in experiment [1]; 2.74% in [2]; -3.04% in experiment [3]; 10.2% in experiment [4]; 2.98% with Trypanosoma cruzi; 1.6% in [5]. The Percent Effect in experiment [6] is 6.42%; in the experiment listed under Homo sapiens, -10.2%; in [7], 5.21%; in experiment [8], 13.6%; in experiment [9] it was 1.58%.

In the case of `CC(C)C(NC(=O)NCCNc1ccccn1)c1cccs1` (stereo unspecified), the Percent Effect in experiment [1] was -6.06%; in experiment [2] it was 18.2%; in experiment [3] it was -14.7%; in [4] it was 6.36%; with Trypanosoma cruzi, -0.187%; in experiment [5] it was 4.98%. Moreover, the Percent Effect is 10.8% in experiment [6]; 8.29% in the experiment filed under Homo sapiens; 9.71% in [7]; 26.8% in [8]; -7.99% in experiment [9].

For the compound `Nc1nccc(NCc2cc3n(n2)CCCN(C(=O)C2CCC2)C3)n1`, the Percent Effect in experiment [1] is -4.85%; in experiment [2], 8.22%; in experiment [3], 2.89%; in [4], 2.05%; in the experiment on Trypanosoma cruzi, -0.794%; in [5], -3.59%. Also, the Percent Effect in [6] is 14.5%; in the experiment listed under Homo sapiens it was 9.88%; in experiment [7] it was 4.17%; in experiment [8], 11.1%; in [9], -0.468%.

Regarding `c1cnc(N2CCOCC3(CCCN(CC4CC4)C3)C2)cn1` (stereo unspecified), the Percent Effect in [1] is -1.84%; in experiment [2] it was 5.33%; in [3], 1.73%; in [4] it was 4.28%; in the experiment with Trypanosoma cruzi, -1.74%; in experiment [5], -52.5%. In addition, the Percent Effect was 6.84% in experiment [6]; -10.7% in the experiment filed under Homo sapiens; 4.17% in experiment [7]; 5% in experiment [8]; -4.17% in experiment [9].

On to `O=C(C[C@@H]1COC[C@H]2CN(Cc3ccc(F)cc3)C[C@@H]12)N1CCOCC1`, for which the Percent Effect in [1] was -9.06%; in [2], 17.3%; in experiment [3], -1.45%; in [4], -0.881%; with Trypanosoma cruzi it was -3.73%; in experiment [5], -10.4%. Further, the Percent Effect in experiment [6] was 7.58%; in the experiment listed under Homo sapiens, 7.29%; in experiment [7], -2.12%; in experiment [8], -5.13%; in experiment [9], -10.9%.

Take `CCn1nccc1CNC(=O)C1CCCC1`: the Percent Effect is 0.221% in experiment [1]; 10.4% in [2]; 2.62% in experiment [3]; 4.33% in experiment [4]; -7.38% with Trypanosoma cruzi; 1.38% in [5]. The Percent Effect is 9.65% in experiment [6]; -1.06% in the experiment filed under Homo sapiens; 5.38% in experiment [7]; 16.1% in experiment [8]; -0.569% in experiment [9].

Take `O=C1[C@@H]2CCN(Cc3ccoc3)C[C@@H]2OCCN1c1ccccc1`: the Percent Effect is -5.21% in [1]; 10.7% in experiment [2]; 13% in experiment [3]; 1.36% in experiment [4]; -2.95% in the experiment with Trypanosoma cruzi; 8.16% in experiment [5]. In addition, the Percent Effect in experiment [6] came to 5.02%; in the experiment filed under Homo sapiens, 5.67%; in experiment [7], 3.19%; in experiment [8], 11.5%; in experiment [9] it was 1.78%.
